Data: PubChem BioAssay (NCI)
The panel holds about 83,000 compounds, 20% with a hit somewhere; the sample as a whole holds those more often.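 Treatment: one concentration, 48 hours, 96-well format. Scoring: percent growth, with anything below 10 considered active.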 Activity calls are given as the source filed them.

Experiments:
Experiment in all cases: NCI-60 one-dose screen, 48 h (100 = growth as untreated, 0 = no growth, -100 = all killed)
Conditions in all cases: 10 µM
[1] = system: DU-145 prostate
[2] = system: K-562 leukemia
[3] = system: MALME-3M melanoma
[4] = system: MDA-MB-231 breast
[5] = system: RXF 393 renal
[6] = system: SF-268 CNS
[7] = system: SF-295 CNS
[8] = system: SF-539 CNS
[9] = system: UACC-257 melanoma
[10] = system: M14 melanoma
[11] = system: HCT-15 colon
[12] = system: HT29 colon
[13] = system: SNB-75 CNS
[14] = system: SNB-19 CNS
[15] = system: U251 CNS
[16] = system: PC-3 prostate
[17] = system: SK-MEL-5 melanoma
[18] = system: UACC-62 melanoma
[19] = system: LOX IMVI melanoma
[20] = system: SK-MEL-28 melanoma

Measured: growth

O=C(NCCCNS(=O)(=O)c1ccc(Cl)cc1)Nc1ccc(-n2cc(-c3ccncc3)c(-c3ccc(Cl)c(O)c3)n2)cc1
active: [4] -19.3% | [7] 2.43% | [12] 0.25% | [17] 2.07%
inactive: [1] 46.6% | [2] 10.1% | [3] 37.6% | [5] 18.9% | [6] 49.1% | [8] 47.9% | [9] 33.7% | [10] 18.1% | [11] 36.1% | [13] 61.7% | [14] 51.1% | [15] 37.6% | [16] 17.3% | [18] 42.8% | [19] 24.1% | [20] 40.7%

COc1ccc(-c2cc(-c3ccc(Cl)cc3)nc(SCCCC(=O)NO)n2)cc1OC
active: [2] 3.01% | [3] 6.86% | [4] 6.55% | [5] -38.2% | [6] 8.6% | [7] -32.6% | [8] -35.7% | [10] -40.2% | [11] -4% | [12] 6.66% | [13] 2.56% | [16] -5.41% | [17] -55.9% | [18] -60.1% | [19] -64.8%
inactive: [1] 14.2% | [9] 16.1% | [14] 14.8% | [15] 12.4% | [20] 20.5%

CC(C)(C)OC(=O)CN1CCc2c(sc3ncnc(N/N=C/c4cccc5ccccc45)c23)C1
active: [2] 6.22% | [18] 6.64%
inactive: [1] 66.4% | [3] 72.2% | [4] 39.9% | [5] 55.9% | [6] 60.2% | [7] 51.5% | [8] 24.3% | [9] 38.8% | [10] 42.7% | [11] 16.7% | [12] 45% | [13] 46% | [14] 53.7% | [15] 45.7% | [16] 31.9% | [17] 11.1% | [19] 26.2% | [20] 50.1%

O=C(Nc1cccc2c1CCCC2)c1cc2ccccc2cc1O
active: [17] -37.8%
inactive: [1] 51.2% | [2] 16.9% | [3] 26.8% | [4] 34.8% | [5] 39.5% | [6] 38.2% | [7] 79.9% | [8] 34.2% | [9] 22.3% | [10] 21.5% | [11] 30.8% | [12] 90.5% | [13] 63.8% | [14] 30.1% | [15] 33.8% | [16] 12.8% | [18] 23% | [19] 27.2% | [20] 34.2%

CCOC(=O)c1cc(C(=O)c2cc(OC)c(OC)c(OC)c2)n2c1ccc1c3cccnc3ccc12
inactive: [1] 89.3% | [2] 12.9% | [3] 79.3% | [4] 69.5% | [5] 66.8% | [6] 69.9% | [7] 63.4% | [8] 55.5% | [9] 73.4% | [10] 31.6% | [11] 41.4% | [12] 19.5% | [13] 64.7% | [14] 71.9% | [15] 51% | [16] 63.9% | [17] 34.1% | [18] 57.5% | [19] 46.9% | [20] 80.2%

COC(=O)C1(O)NC(=C(C#N)C#N)C(C#N)=C1C(=O)c1ccc(OC)c(OC)c1 (stereo not given)
inactive: [1] 111% | [2] 100% | [3] 103% | [4] 119% | [5] 100% | [6] 98.5% | [7] 105% | [8] 104% | [9] 81.7% | [10] 97.9% | [11] 105% | [12] 99.6% | [13] 94.5% | [14] 97.1% | [15] 92.5% | [16] 76.9% | [17] 101% | [18] 99.3% | [19] 99.4% | [20] 120%

S=C(NCc1ccccc1)NCc1ccccc1
inactive: [1] 107% | [2] 98.7% | [3] 95.3% | [4] 100% | [5] 101% | [6] 95.8% | [7] 95.8% | [8] 101% | [9] 81.9% | [10] 101% | [11] 107% | [12] 97% | [13] 82.2% | [14] 95.1% | [15] 91.6% | [16] 84.3% | [17] 98.3% | [18] 102% | [19] 95.6% | [20] 107%

O=C(CSc1nnc(-c2ccc(Cl)cc2)o1)Nc1ccc(C(=O)/C=C/c2ccc(Cl)cc2)cc1
inactive: [1] 103% | [2] 93.4% | [3] 114% | [4] 104% | [5] 99.1% | [6] 99.7% | [7] 101% | [8] 117% | [9] 98.7% | [10] 104% | [11] 107% | [12] 99% | [13] 98.1% | [14] 94.6% | [15] 104% | [16] 92.8% | [17] 94.1% | [18] 87.6% | [19] 98% | [20] 110%
